# Experimental data reported in the supplement of paper PMC8540655.
# Values without a mark were called inactive.
# System: Aedes aegypti larvae
# Assay: larval motility relative to same well at 0 h (fraction); higher = more motile (less active compound), active = 0.4 or less
# Conditions: 10 µM; 2 h
# Procedure, shortened: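 Aedes aegypti larvae were hatched at 25 °C in pond salt solution with yeast, collected after 18–24 h, and dispensed at about 10 per well (100 µL) in 96-well plates. Compounds were tested at 10 µM in 1% v/v DMSO, and each plate carried solvent and larvicide control wells. INVAPP movies of 200 frames at 100 ms intervals were recorded at 0, 2 and 24 h, and each value is the median of three independent larval batches. Relative motility is each well's score divided by that same well's starting score.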
row,Compound,larval motility
1,CCN(CC)S(=O)(=O)c1ccc(Cl)c(C(=O)Nc2sc3c(c2C#N)CCCC3)c1,1.52
2,O=S(=O)(Nc1ccc(O)cc1)c1cccc2cccnc12,1.06
3,CCCCc1ccc(-c2cc(C(=O)O)cc(-c3ccc(Cl)cc3)n2)cc1,0.642
4,O=C(O)c1ccc(-c2ccc(O[C@H]3O[C@H](CO)[C@@H](O)[C@H](O)[C@@H]3O)cc2)cc1,0.798
5,CC(N)C12CC3CC(CC(C3)C1)C2 (configuration not stated),1.14
6,NNC(=O)c1ccncc1,0.924
7,Clc1cccc(-c2nnc(-c3ccccc3)o2)c1,0.402
8,Nc1nc(O)c2ncn(COCCO)c2n1,0.732
9,O=C1C=C(c2ccccc2)S(=O)(=O)c2ccccc21,0.748
10,C[C@H](NC(CC(=O)c1ccccc1C(F)(F)F)C(=O)O)c1ccccc1 (some centres not stated),0.873
11,Cc1ccn2c(C(=O)NCc3ccccc3)c(C)nc2c1,1.47
12,Clc1cc(Cl)c2c(c1)CCc1ccccc1C2n1ccnc1 (configuration not stated),0.769
13,O=[N+]([O-])c1ccc2c(CCc3c[nH]c4ccccc34)c[nH]c2c1,1.12
14,CC(C)c1cc2c(cc1S(=O)(=O)O)[C@@]1(C)CCC[C@@](C)(C(=O)O)[C@@H]1CC2,0.784
15,O=[N+]([O-])c1cn(Cc2nc(O)nc(O)c2Br)cn1,0.834
16,CC(C)(C)NC(=O)[C@@H]1CN(Cc2cnc3occc3c2)CCN1C[C@@H](O)C[C@@H](Cc1ccccc1)C(=O)N[C@H]1c2ccccc2C[C@H]1O,0.857
17,C=C[C@]1(C)C[C@@H](OC(=O)CS[C@@H]2C[C@H]3CC[C@@H](C2)N3C)[C@]2(C)[C@H](C)CC[C@]3(CCC(=O)[C@H]32)[C@@H](C)[C@@H]1O,0.606
18,CC(C)Cn1c(=O)n(C)c(=O)c2c(-c3cncn3C)n(Cc3cccc4ccccc34)nc21,0.612
19,OCCC#Cc1nc(-c2ccc(F)cc2)c(-c2ccncc2)n1CCCc1ccccc1,0.457
20,CN(Cc1ccc(C(C)(C)C)cc1)Cc1cccc2ccccc12,0.508
21,CCCCc1ccc(-c2nc(C)c(C(=O)OC)s2)cc1,1.33
22,CCc1nc2ccc(Cl)cn2c1C(=O)NCc1ccc(N2CCC(c3ccc(OC(F)(F)F)cc3)CC2)cc1,0.959
23,Cc1nc(-c2ccc(C3N(C)c4ccc(F)cc4C(=O)N3c3ccccc3)s2)cs1 (configuration not stated),0.613
24,OB1OCc2cc(Cl)ccc21,0.664
25,CC(C)N(c1cc(-c2ccccc2)sc1C(=O)O)C(=O)[C@H]1CC[C@H](C)CC1,0.697
26,CN1CCN(Cc2ccc(-c3cnc4[nH]cc(-c5ccc6[nH]ccc6c5)c4c3)cc2)CC1,0.696
27,O=C1[C@H](CC[C@H](O)c2ccc(F)cc2)[C@@H](c2ccc(O)cc2)N1c1ccc(F)cc1,0.873
